PubChem BioAssay AID493168 (National Center for Advancing Translational Sciences (NCATS), 2011)
Results filed as inconclusive are left out. Values without a mark were called inactive. Calls of active or inactive are those of the source. The call rests on the fitted dose curve; in most records, active means well fitted inhibition curve with a large enough effect; inconclusive means small, poorly fitted or top-dose-only effect, or effect the other way; inactive means flat fitted curve, though single readings scatter.

Each compound was assayed against Ubiquitin carboxyl-terminal hydrolase 2 (Homo sapiens) (UniProt O75604) (assay: Confirmation Assay for Inhibitors of Ubiquitin-specific Protease USP2a Using CHOP2 as the Reporter). Conditions: USP2 core, Ub-CHOP2 coupled reporter fluorescence; series mostly up to 38.3 µM; activity change, negative = inhibition: at the top concentration.
Ubiquitin carboxyl-terminal hydrolase 2 (Homo sapiens), sequence (O75604 whole entry, looked up): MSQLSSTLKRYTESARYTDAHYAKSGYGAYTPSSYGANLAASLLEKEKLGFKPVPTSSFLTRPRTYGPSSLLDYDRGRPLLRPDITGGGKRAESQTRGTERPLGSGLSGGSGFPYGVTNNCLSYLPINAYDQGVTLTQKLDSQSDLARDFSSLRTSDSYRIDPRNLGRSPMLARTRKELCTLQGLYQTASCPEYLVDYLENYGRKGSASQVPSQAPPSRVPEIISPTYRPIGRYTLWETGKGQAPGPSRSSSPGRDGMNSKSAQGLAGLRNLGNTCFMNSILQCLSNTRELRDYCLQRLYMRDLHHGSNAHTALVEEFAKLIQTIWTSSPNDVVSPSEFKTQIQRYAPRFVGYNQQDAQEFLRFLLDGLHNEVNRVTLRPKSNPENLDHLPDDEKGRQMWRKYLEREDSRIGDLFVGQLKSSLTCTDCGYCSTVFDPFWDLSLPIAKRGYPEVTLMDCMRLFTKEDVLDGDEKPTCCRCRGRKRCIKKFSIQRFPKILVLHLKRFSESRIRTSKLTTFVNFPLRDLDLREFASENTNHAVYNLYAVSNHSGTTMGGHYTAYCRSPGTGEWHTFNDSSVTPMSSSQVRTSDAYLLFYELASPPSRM
Summary of the method: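 USP2 core (10 nM final) was preincubated with compound for 30 min at RT in Tris-HCl pH 8.0, CaCl2, beta-mercaptoethanol, CHAPS. Ub-CHOP2 and reporter substrate (25 nM final each) were added, and fluorescence (Ex 485/Em 531 nm) was read after 60 min.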
Further: nearly all actives have a fitted effect of over 55% in size.
Potency means the concentration at half of the fitted maximal effect.
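Wherever activity change, negative = inhibition is given: plate controls were DMSO wells for no effect and full inhibition by NEM control for full effect.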

In order of rising “activity change, negative = inhibition” value:
1. O=S(=O)(Nc1cccc(-c2cn3c(n2)SCC3)c1)c1ccc(F)cc1F  -19.9%
2. O=C(CCn1c(=O)c2ccccc2n(Cc2ccccc2)c1=O)NCc1ccc2c(c1)OCO2  -12.1%
3. O=C(Cc1ccccc1)Nc1cccc(N2CCCC2)c1  -9.77%
4. Cc1ccc2c(c1)c1c3n2CCN(C(=O)Cn2c(-c4ccccc4)noc2=O)C3CCC1 (centres undefined)  -6.27%
5. O=C(CN1CCC(O)CC1)N1c2ccccc2C=Cc2ccccc21  -6.07%
6. Cc1cc(C)cc(NC(=O)CSc2nc3c(c(=O)[nH]2)CN(Cc2ccc(F)cc2)CC3)c1  -4.37%
7. O=C(CSc1nc2ccccc2[nH]1)Nc1ccc2c(c1)OCCO2  -2.85%
8. CCCn1c(NC(=O)c2ccc(Br)cc2)nc2ccccc21  -2.73%
9. c1coc(CNc2nc(-c3cccs3)cs2)c1  -2.65%
10. CCOc1ccc(Cn2nnc(C(=O)NCc3ccccc3)c2N)cc1  -2.45%
11. CCN(CC)CCNc1nc(-c2ccccc2)c2c(c1C#N)CC(C)(C)OC2  -2.42%
12. Cc1ccc(-c2ccc(CCC(=O)O)n2NC(=O)c2cccs2)cc1  -2.31%
13. O=C(CCS(=O)(=O)c1ccc(Br)s1)NC1CCCC1  -2.3%
14. CCOC(=O)COc1ccccc1/C=N/O  -2.24%
15. CC(C)c1ccc(CCNC(=O)c2ccc([N+](=O)[O-])cc2)cc1  -1.71%
16. CCOC(=O)N1CCN(C(=O)CN(c2ccc(C)c(C)c2)S(=O)(=O)c2ccccc2)CC1  -1.56%
17. O=c1oc2c(CN3CCCCC3)c(O)ccc2c2c1CCCCC2  -1.38%
18. Cc1c(C(=O)NCc2c(F)cc(F)cc2F)oc2ccc(S(=O)(=O)N3CCOCC3)cc12  -1.34%
19. Cc1cccc(NCc2nc(-c3ccccc3)no2)c1  -0.935%
20. Cn1c(C(=O)N2CCN(Cc3ccc4c(c3)OCO4)CC2)cc2sccc21  -0.858%
21. O=C1Nc2ccc(S(=O)(=O)N3CCCCCC3)c3cccc1c23  -0.6%
22. CCOc1ccc(NC(=O)CSc2nnc(Cn3c(=O)sc4ccccc43)n2C)cc1  -0.518%
23. COc1ccccc1NC(=O)N1CCN(c2ccccn2)CC1  -0.22%
24. COC(=O)[C@@]12CCCCN1[C@H](c1ccc(-c3ccc(Cl)c(Cl)c3)cc1)[C@H]1C(=O)N(C)C(=O)[C@H]12  0.0461%
25. COc1cccc(NC(=O)Cc2ccccc2)c1  0.289%
26. COC(=O)c1cc2sc(Cl)cc2n1Cc1nc(-c2ccccc2)oc1C  0.488%
27. O=C(COC(=O)c1ccc(F)c(S(=O)(=O)N2CCOCC2)c1)c1ccccc1  0.56%
28. CCOC(=O)N1CCN(C(=O)c2cc3c(ccc4ccccc43)oc2=O)CC1  0.893%
29. CC1CCN(CC(O)COc2cccc(F)c2)CC1 (centres undefined)  2.47%
30. COc1ccc(CC(=O)c2ccccc2C(=O)O)cc1  2.55%
31. CCC1=[N+](CC(=O)c2ccc(Br)cc2)CCn2c(C)ccc21  3.43%
32. CCC(C)NC(=O)C1CN(S(=O)(=O)c2ccccc2)CCN1S(=O)(=O)c1ccccc1 (centres undefined)  3.46%
33. COC(=O)CC1Oc2ccc(C)cc2NC1=O (centres undefined)  5.71%
34. CC1(C)CC(=O)C2=C(C1)N(Cc1ccco1)C(=O)NC2(C(F)(F)F)C(F)(F)F  5.78%
35. CC(=O)c1ccc(Nc2ncnc3c2oc2ccccc23)cc1  6.35%

With `C#CCOCCOCCOCCNc1nc(N2CCN(C(=O)CCCCCCCCCCNC(=O)[C@@H](CCC(=O)O)n3cc(CCCCCN)nn3)CC2)nc(N2CCN(C(=O)CCCCCCCCCCNC(=O)[C@H](CCCCN)n3cc(C[C@@H](C)CC)nn3)CC2)n1` the Potency was 5.21 µM (active).
For `O=C1/C(=C/C=C/c2ccco2)SC(=S)N1NS(=O)(=O)c1ccccc1`, the Potency was 8.26 µM (active).
`O=C1Nc2ccccc2SC(c2ccccc2)C1O` (centres undefined) was tested, and the Potency was 13.1 µM (active).
In the case of `O=C(N/N=C/c1ccc(F)cc1)c1cc(-c2ccco2)nc2ccccc12`, the Potency is reported as 18.5 µM (active).
